Key:
Type in all cases: functional
[1] = test system: Plasmodium falciparum; assay: GSK_TCMDC: Inhibition of Plasmodium falciparum 3D7 in whole red blood cells, using parasite LDH activity as an index of growth. Test compounds present at 2uM
[2] = test system: Plasmodium falciparum; assay: GSK_TCMDC: Inhibition of Plasmodium falciparum Dd2 in whole red blood cells, using parasite LDH activity as an index of growth. Test compounds present at 2uM
[3] = test system: HepG2; assay: GSK_TCMDC: Percent inhibition of human HepG2 cell line. Test compounds present at 10uM.

SMILES | Inhibition [1] | Inhibition [2] | Inhibition [3]
CC1(C)N=C(N)N=C(Nc2ccc(Cl)cc2)N1.Cl | 97% | 0% | 8%
Nc1nc2c(ncn2OC[C@H](CO)OCP(=O)(O)O)c(=O)[nH]1 | 94% | 61% | 5%
NC1CCN(CCNCc2cccc(-c3ccc(-c4nc5cc(F)ccc5[nH]4)cc3)c2)C1.O=C(O)C(F)(F)F (stereo not given) | 99% | 4% | 8%
CN1CCN(CCCCCCNc2c3ccccc3nc3ccccc23)CC1.Cl | 100% | 0% | 35%
CCN(CC)CC(O)Cc1c2ccc([N+](=O)[O-])cc2nc2cc(OC)c(OC)cc12 (stereo not given) | 100% | 37% | 41%
O=C(N[C@H]1CCN(Cc2ccc(OCCN3CCNCC3)c(Br)c2)C1)c1ccc(Cl)c(Cl)c1.O=C(O)C(F)(F)F | 100% | 36% | 69%
Nc1ccc(-c2ccc(NC(=O)Nc3ccccc3)cc2)cn1 | 91% | 93% | 0%
CCOC(=O)/C(=N\OC(C(=O)OC(C)(C)C)c1ccccc1)c1csc(NC(c2ccccc2)(c2ccccc2)c2ccccc2)n1 (stereo not given) | 89% | 68% | 14%
CC(C)n1cc(CN2CCCC(C(=O)Nc3cccc(-c4cc5ccccc5[nH]4)c3)C2)cn1 (stereo not given) | 96% | 65% | 34%
CCN1CCC(N(Cc2ccc(-c3ccc(C(F)(F)F)cc3)o2)C(=O)Cn2c(CCc3cccc(F)c3F)nc(=O)c3ccccc32)CC1.O=C(O)C(O)C(O)C(=O)O | 91% | 88% | 45%
O=C(/C=C/c1ccc(Cl)c(Cl)c1)NC1CCN(Cc2ccc(O)cc2)CC1.O=C(O)C(F)(F)F | 100% | 43% | 0%
COc1ccc(Br)cc1/C=C/C(=O)Nc1cccc(C2CCCN(C)C2)c1.O=CO (stereo not given) | 99% | 30% | 12%
O=C(O)C(F)(F)F.O=S(=O)(NCCN1CCCC1)c1ccc(-c2cccc(CNC3Cc4ccccc4C3)c2)cc1F | 98% | 62% | 41%
COc1ccc(NC(=O)C2c3ccccc3C(=O)N(C3CCCC3)C2c2cccs2)cc1 (stereo not given) | 93% | 75% | 0%
COc1ccccc1C1CCN(CCCCNC(=O)c2ccc(NC(=O)c3ccc(Cl)cc3)cc2)CC1 | 95% | 12% | 21%
COc1cccc(NC(=O)NC2CCN(c3ccnc(Nc4cc(OC)c(OC)c(OC)c4)n3)C2)c1 (stereo not given) | 95% | 57% | 8%
Cc1cc(C2CCN(CCCCNC(=O)c3ccc(NC(=O)c4ccc(Cl)cc4)cc3)CC2)c(C)cc1OCc1cccnc1 | 100% | 90% | 39%
CCc1c[nH]c2c(N(c3ccccc3)S(C)(=O)=O)cc(C(=O)N[C@@H](Cc3ccccc3)[C@H](O)CNCc3cccc(C(F)(F)F)c3)cc12.O=CO | 93% | 98% | 20%
COc1ccc(CC(=O)NC(CCN2CCC3(CCc4ccccc43)CC2)c2ccc(Cl)c(Cl)c2)cc1 (stereo not given) | 90% | 75% | 28%
O=C(O)C(F)(F)F.c1cncc(CCNCc2ccc(-c3ccc(CNC4Cc5ccccc5C4)cc3)cc2)c1 | 92% | 29% | 32%
COc1cccc(NC(=O)CSc2nc(-c3ccccc3Cl)ns2)c1 | 99% | 100% | 7%
FC(F)(F)c1ccc2[nH]c(-c3cccc(-c4ccc(CNCc5cnn(-c6ccccc6)n5)cc4)c3)nc2c1.O=C(O)C(F)(F)F | 100% | 67% | 14%
CC1CCCCN1CCCNc1nc(NCc2ccccc2)c2ccccc2n1 (stereo not given) | 95% | 14% | 24%
Cl.Nc1cc(C(F)(F)F)ccc1Cl | 97% | 0% | 8%
Cc1c(Cl)cccc1N=C(S)NN=Cc1ccccn1 | 99% | 85% | 58%
COc1ccc2nccc([C@@H](O)CN3C4CCC3CC(NCc3ccc5c(n3)NC(=O)CS5)C4)c2n1.Cl (stereo not given in full) | 99% | 11% | 0%
Cc1ccc2[nH]ncc2c1N(CC1CCCCC1)c1ccnc(Nc2ccc(OCC(O)CN3CC=CCC3)cc2)n1.O=CO (stereo not given) | 100% | 79% | 29%
Cn1cc(C(=O)Nc2cccc(-c3cccc(-c4nc5ccccc5[nH]4)c3)c2)n(C)c1=O | 99% | 60% | 0%
CN(C)C(=O)c1cc(CNCc2ccccc2)ccc1-c1cccc(CNCc2ccc(-c3ccccc3)cc2)c1.O=C(O)C(F)(F)F | 90% | 12% | 27%
COc1ccc2ncc(F)c([C@@H](O)CN3CCC(NCc4cc5c(cn4)OCS5)CC3)c2c1.Cl | 100% | 98% | 16%

— ChEMBL document CHEMBL1157539, “Thousands of chemical starting points for antimalarial lead identification” (Nature, 2010)
